Where “and” joins values, the source holds several entries; their conditions need not be identical. Equal values may be shown once. About 1,400 (58%) of roughly 2,400 compounds were called active.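 The calls were made as follows: active = inhibition of 30% or more at any tested dose; inconclusive = primary hits over the limit that were never retested; inactive = the rest.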 So high a share suggests a set chosen from earlier hits. This is one part of the list.

We go through 29 compounds from PubChem BioAssay AID624351 (Southern Research Specialized Biocontainment Screening …, 2012).

This assay can be described thus: ADP Hunter readout inhibition without MgcRacGAP – biochemical, coupled enzyme counter-screen, artefact control for MgcRacGAP inhibitor project, dose response (AID 624351).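 Also: signal is the ADP detection kit reading of free GDP without any GAP enzyme.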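 As to inhibition: 0% = median positive control wells and 100% = median negative control wells.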 The settings on record: fluorescence, no MgcRacGAP; series mostly up to 80 µM; inhibition: at the top concentration.
What is called IC50 is the point on the concentration scale where inhibition reaches its midpoint. Consider `COc1cc(-c2ccc(N)c(OC)c2)ccc1N`, for which the half-inhibitory concentration (IC50) was 8.45 µM (active).
Broadly, the inhibition is the change of the read-out against control, counted positive when it falls. Turning to `O=C(O)c1ccc(-n2c(O)c(/C=C3\C=Nc4ccccc43)c(=O)[nH]c2=O)cc1`, the “inhibition” value was 4.69% (inactive).
The same measure, in the same setting: the figure for `CC1=NNC(=O)C1Br` (centres undefined) is 5.41% (inactive).
Same read-out and setting: the figure for `CSc1nc(N)c(N=Nc2ccc([As](=O)(O)O)cc2)c(=O)[nH]1` is 5.1% (inactive); for `Cc1ccc(CN2CCN(Cc3ccccc3F)CC2)cc1` it is 25.6% (inactive).
Turning to `CN(C)c1ccc(NC(=O)CN2C(=O)CN=C(c3ccccc3)c3ccccc32)cc1`, the 50% inhibitory concentration (IC50) was 73.3 µM (active).
`COc1ccccc1OCC#CCN1CCCC1`: the “inhibition” value is 13.8% (inactive).
As to `Nc1ccc(Sc2ccc(N)cc2)cc1`, the IC50 was 10.4 µM (active).
As to `COc1cc(C=C2C(=O)NC(=O)NC2=O)ccc1OCc1ccc([N+](=O)[O-])cc1`, the “inhibition” value was 3.37% (inactive).
Still for that read-out and setting: the figure for `COc1ccc(/C=C2/C(=O)NC(=O)N(c3ccc(C)c(C)c3)C2=O)cc1CN1C(=O)c2ccccc2C1=O` is 3.7% (inactive); for `CCN(CC)c1ccc(/C=C2/C(=O)NC(=O)N(Cc3ccco3)C2=O)cc1` it is -0.29% (inactive).
The same measure, in the same setting: the result for `COc1cc(OC)c(OC)cc1/C=C1\C(=O)NC(=O)N(Cc2ccccc2)C1=O` reads 6.49% (inactive); that for `COc1ccc(OC)c(N2C(=O)NC(=O)/C(=C/c3ccc([N+](=O)[O-])s3)C2=O)c1`, 4.62% (inactive).
With `CC1=NCCc2c1[nH]c1cc(O)ccc21`, the IC50 was 10.2 µM (active).
Take `Cn1cccc1/C=C1\C(=O)NC(=O)N(Cc2ccco2)C1=O`: the “inhibition” value was 4.1% (inactive).
Still for that read-out and setting: the figure for `Cc1ccc(N2C(=O)NC(=O)/C(=C/c3ccoc3)C2=O)cc1` is 1.28% (inactive); for `Cc1cccc(OCC(=O)N2CCN(Cc3ccncc3)CC2)c1` it is 26.2% (inactive); for `C=CCN1C(=O)/C(=C/c2ccc(Br)s2)C(=O)NC1=S` it is 1.24% (inactive).
As to `O=C(O)CCn1cc(C=C2C(=O)NC(=O)NC2=O)c(-c2ccc(Br)cc2)n1`, the “inhibition” value was 2% (inactive).
Same read-out and setting: the result for `NCCc1cc(O)c(O)cc1O` reads -8.6% [at 5 µM] (inactive) and -17.1% [at 5 µM] (inactive).
Still for that read-out and setting: the figure for `O=C(CNC1CCCC1)Nc1ccc(N2CCCCCC2)cc1` is 23.6% (inactive).
Regarding `CNC(=O)Oc1ccc(-c2cn3cc(C)ccc3n2)cc1`, the 50% inhibitory concentration (IC50) was 37.7 µM (active).
For the compound `COc1ccccc1CNCCc1cccc(Cl)c1`, the “inhibition” value is 17.4% (inactive).
Still for that read-out and setting: the result for `Cc1cc(/C=C2\C(=O)NC(=O)N(c3ccc(Br)cc3)C2=O)c(C)n1-c1cc(C(=O)O)cc(C(=O)O)c1` reads -1.86% (inactive).
Take `COc1ccccc1OCC#CCN1CCCC(C)C1` (centres undefined): the “inhibition” value was 14.2% (inactive).
For the compound `Cc1cc(N(C)C)ccc1N=Nc1ccc(N)cc1`, the IC50 was 33.7 µM (active).
Turning to `O=C(O)Cn1cc(/C=C2\C(=O)NC(=O)N(c3ccc(Cl)cc3)C2=O)c2ccccc21`, the “inhibition” value is 0.89% (inactive).
Regarding `O=P1(c2ccccc2)Nc2ccccc2N1c1ccccc1` (centres undefined), the 50% inhibitory concentration (IC50) is 29.5 µM (active).
As for `COc1ccc(-n2c(/C=C/c3ccc(O)c(OC)c3)nc3ccccc3c2=O)cc1`, the IC50 is 43.2 µM (active).
